# Laboratory results as given in PubChem BioAssay (NCATS).
# Several values for one entry are separate records, joined by “and”; a condition that tells them apart may be missing. Identical values can stand only once. Inconclusive results are not listed. Where a call stands in place of a potency, no number is given. Activity calls are given as the source filed them. Calls come from the whole dose curve; as a rule, active = well fitted curve in the direction sought with a large enough effect; inconclusive = small, poorly fitted or top-dose-only effect, or another doubt; inactive = no such curve, though single readings can be large; an effect the other way counts as inactive or inconclusive.
# Legend:
# [1] = qHTS of pediatric cancer cell lines to identify multiple opportunities for drug repurposing: Primary screen for BT-37 cells (AID 1347094); note: potency is the fitted concentration of half-maximal effect
# Procedure, shortened: (§1)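 Cells plated at 500-1,000/well in growth medium, compounds added after 5 h. MIPE tested at 11 points (from 0.78 nM), NPC at 8 points (from 0.59 nM). CellTiter-Glo luminescence after 48 h; concentration-response curves from primary screen.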
# [2] = qHTS of pediatric cancer cell lines to identify multiple opportunities for drug repurposing: Primary screen for NB-EBc1 cells (AID 1347095)
# Procedure, shortened: as §1
# [3] = qHTS of pediatric cancer cell lines to identify multiple opportunities for drug repurposing: Primary screen for U-2 OS cells (AID 1347096); note: nearly all actives have a fitted effect of over 50% in size
# Procedure, shortened: (§2)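 Cells (500-1,000/well) in growth media were settled 5 h at 37 degrees C, then given compounds for 48 h. Viability was read as CellTiter-Glo luminescence. Primary runs used MIPE at 11 points (0.78 nM-46 µM) and NPC at 8 points (0.59 nM-46 µM); follow-ups used 11 points.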
# [4] = qHTS of pediatric cancer cell lines to identify multiple opportunities for drug repurposing: Primary screen for Saos-2 cells (AID 1347097); note: nearly all actives have a fitted effect of over 40% in size; note: potency is the fitted concentration of half-maximal effect
# Procedure, shortened: as §1
# [5] = qHTS of pediatric cancer cell lines to identify multiple opportunities for drug repurposing: Primary screen for SK-N-SH cells (AID 1347098); note: nearly all actives have a fitted effect of over 65% in size; note: potency is the fitted concentration of half-maximal effect
# Procedure, shortened: (§3)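 Cells (500-1,000/well) rested 5 h, then received compounds for 48 h; metabolically active cells were measured by CellTiter-Glo luminescence. Final concentrations spanned up to 46 µM (MIPE, 11-point) or 0.59 nM-46 µM (NPC, 8-point) in primary screens, 11-point in follow-ups.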
# [6] = qHTS of pediatric cancer cell lines to identify multiple opportunities for drug repurposing: Primary screen for LAN-5 cells (AID 1347100); note: potency is the fitted concentration of half-maximal effect
# Procedure, shortened: as §2
# [7] = qHTS of pediatric cancer cell lines to identify multiple opportunities for drug repurposing: Primary screen for BT-12 cells (AID 1347101); note: nearly all actives have a fitted effect of over 25% in size; note: potency is the fitted concentration of half-maximal effect
# Procedure, shortened: as §3
# [8] = qHTS of pediatric cancer cell lines to identify multiple opportunities for drug repurposing: Primary screen for OHS-50 cells (AID 1347103); note: nearly all actives have a fitted effect of over 40% in size; note: potency is the fitted concentration of half-maximal effect
# Procedure, shortened: as §3
# [9] = qHTS of pediatric cancer cell lines to identify multiple opportunities for drug repurposing: Primary screen for RD cells (AID 1347104); note: nearly all actives have a fitted effect of over 55% in size; note: potency is the fitted concentration of half-maximal effect
# Procedure, shortened: as §1
# [10] = qHTS of pediatric cancer cell lines to identify multiple opportunities for drug repurposing: Primary screen for control Hh wild type fibroblast cells (AID 1347106);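 note: series mostly up to about 46 µM; a drop in luminescence marks cytotoxicity and a rise apparent proliferation; nearly all actives have a fitted effect of over 55% in size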
# Procedure, shortened: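 Viability after 48 h compound treatment at 37C, 500-1,000 cells/well, read as ATP luminescence with CellTiter-Glo. Primary screens used 11-point (MIPE, 0.78 nM-46 µM) or 8-point (NPC, 0.59 nM-46 µM) final concentrations; follow-up screens used 11-point dilutions.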
# [11] = qHTS of pediatric cancer cell lines to identify multiple opportunities for drug repurposing: Primary screen for Rh30 cells (AID 1347107); note: series mostly up to about 46 µM; nearly all actives have a fitted effect of over 75% in size
# Procedure, shortened: as §2
# [12] = qHTS of pediatric cancer cell lines to identify multiple opportunities for drug repurposing: Primary screen for Rh41 cells (AID 1347108);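 note: series mostly up to about 46 µM; luminescence drop marks cytotoxic hits; nearly all actives have a fitted effect of over 70% in size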
# Procedure, shortened: as §1
# [13] = qHTS of pediatric cancer cell lines to identify multiple opportunities for drug repurposing: Confirmatory screen for A673 cells (AID 1347110);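 note: potency is the fitted concentration of half-maximal effect; cells exposed to compound for 48 h before the viability read; nearly all actives have a fitted effect of over 65% in size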
# Procedure, shortened: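 A673 cells at 500-1,000 cells/well were dosed 5 h after plating, in dilution series up to 46 uM final; primary runs used 8 or 11 points and confirmatory runs used 11 points. Viability was read by CellTiter-Glo luminescence after 48 h, against DMSO and 2.3 uM bortezomib controls.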
# [14] = qHTS of pediatric cancer cell lines to identify multiple opportunities for drug repurposing: Confirmatory screen for SK-N-MC cells (AID 1347111);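 note: cells exposed to compound for 48 h before the readout; nearly all actives have a fitted effect of over 70% in size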; note: potency is the fitted concentration of half-maximal effect
# Procedure, shortened: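 Metabolically active cells were quantified by ATP-dependent luminescence (CellTiter-Glo, 15 min at room temperature) following 48 h treatment. Cells had been plated at 500-1,000 per well and settled for 5 h beforehand.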
# [15] = qHTS of pediatric cancer cell lines to identify multiple opportunities for drug repurposing: Confirmatory screen for BT-12 cells (AID 1347112); note: nearly all actives have a fitted effect of over 55% in size; note: potency is the fitted concentration of half-maximal effect
# Procedure, shortened: as §2
# [16] = qHTS of pediatric cancer cell lines to identify multiple opportunities for drug repurposing: Primary screen for NB1643 cells (AID 1347099); note: nearly all actives have a fitted effect of over 50% in size
# Procedure, shortened: as §1
# [17] = qHTS of pediatric cancer cell lines to identify multiple opportunities for drug repurposing: Primary screen for Rh18 cells (AID 1347102); note: nearly all actives have a fitted effect of over 65% in size; note: potency is the fitted concentration of half-maximal effect
# Procedure, shortened: as §2
# [18] = qHTS of pediatric cancer cell lines to identify multiple opportunities for drug repurposing: Primary screen for MG 63 (6-TG R) cells (AID 1347105); note: nearly all actives have a fitted effect of over 50% in size
# Procedure, shortened: as §1
# [19] = qHTS of pediatric cancer cell lines to identify multiple opportunities for drug repurposing: Confirmatory screen for NB1643 cells (AID 1347109); note: nearly all actives have a fitted effect of over 45% in size
# Procedure, shortened: as §2
SMILES,Potency [1],Potency [2],Potency [3],Potency [4],Potency [5],Potency [6],Potency [7],Potency [8],Potency [9],Potency [10],outcome [11],Potency [12],Potency [13],Potency [14],Potency [15],Potency [16],Potency [17],Potency [18],Potency [19]
CN1CCN(CCCN2c3ccccc3Sc3ccc(Cl)cc32)CC1,9.68 µM (active),inactive,inactive,0.235 µM (active),24.4 µM (active),9.35 µM (active),6.11 µM (active),9.68 µM (active),9.35 µM (active) and 26.6 µM (active),inactive,inactive,inactive,7.37 µM (active),3.69 µM (active),16.5 µM (active),,,,
CC(C)Cc1ccc(C(C)C(=O)O)cc1 (configuration not stated),,inactive,inactive,inactive,inactive,inactive,inactive,inactive,inactive,inactive,inactive,inactive,6.57 µM (active),3.69 µM (active),inactive,inactive,inactive,inactive,inactive
Cc1cc(C(C)(C)C)c(O)c(C)c1CC1=NCCN1,inactive,inactive,inactive,inactive,inactive,inactive,inactive,inactive,,inactive,inactive,inactive,,,,inactive,inactive,inactive,
COc1ccccc1OCC(O)CN1CCN(CC(=O)Nc2c(C)cccc2C)CC1 (configuration not stated),,inactive,inactive,inactive,inactive,inactive,inactive,inactive,inactive,inactive,inactive,inactive,,,,inactive,inactive,inactive,
OCCN1CCN(CCCN2c3ccccc3Sc3ccc(C(F)(F)F)cc32)CC1,13.7 µM (active),,inactive,,21.5 µM (active) and 19.4 µM (active),,27.3 µM (active),24.3 µM (active) and 27.6 µM (active),18.7 µM (active),inactive,inactive,inactive,,,,,,,
Nc1nnc(-c2cccc(Cl)c2Cl)c(N)n1,inactive,inactive,inactive,inactive,inactive,inactive,inactive,inactive,inactive,inactive,inactive,inactive,,,,inactive,inactive,,
COc1ccc2[nH]cc(CCNC(C)=O)c2c1,,inactive,inactive,inactive,inactive,inactive,inactive,inactive,inactive,inactive,inactive,inactive,,,,inactive,inactive,inactive,
Cc1ccc(C(=O)Nc2ccc(S(=O)(=O)O)c3cc(S(=O)(=O)O)cc(S(=O)(=O)O)c23)cc1NC(=O)c1cccc(NC(=O)Nc2cccc(C(=O)Nc3cc(C(=O)Nc4ccc(S(=O)(=O)O)c5cc(S(=O)(=O)O)cc(S(=O)(=O)O)c45)ccc3C)c2)c1,,inactive,inactive,inactive,inactive,inactive,inactive,inactive,inactive,inactive,inactive,inactive,,,,inactive,inactive,,
CN1CCN2c3ccccc3Cc3ccccc3C2C1 (configuration not stated),,inactive,inactive,inactive,inactive,,inactive,,inactive,inactive,inactive,inactive,,,,inactive,inactive,,
COc1ccccc1OCCNCC(O)COc1cccc2[nH]c3ccccc3c12 (configuration not stated),,inactive,inactive,inactive,inactive,inactive,,,inactive,inactive,inactive,,,,,inactive,inactive,,
COc1cc2nc(N3CCN(C(=O)C4COc5ccccc5O4)CC3)nc(N)c2cc1OC (configuration not stated),,inactive,inactive,,19.2 µM (active),inactive,,24.6 µM (active),,inactive,inactive,inactive,,,,,26.4 µM (active),,
NC(=O)NO,,,inactive,,inactive,inactive,,,,inactive,inactive,,0.414 µM (active),inactive,inactive,inactive,inactive,,inactive
CNCCCC12CCC(c3ccccc31)c1ccccc12,,inactive,,26.4 µM (active),13.7 µM (active),inactive,,27.6 µM (active) and 24.3 µM (active),29.6 µM (active),inactive,inactive,,,,,,18.8 µM (active) and 18.7 µM (active),,
N[C@@H](Cc1c[nH]c2ccc(O)cc12)C(=O)O,,,inactive,inactive,,inactive,inactive,inactive,inactive,inactive,inactive,inactive,,,,inactive,inactive,,
